This passage reports growth results from PubChem BioAssay (NCI).

About 83,000 compounds went through this panel and 20% of them were active in at least one assay; those are over-represented in the sample as a whole.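 A percent growth of 40 corresponds to 60% growth inhibition; 0 means no net growth; -100 means all cells died. Active threshold: below 10.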 A number with no mark means an inactive call. Calls of active or inactive are those of the source.

The subject of one test is K-562 leukemia. The experiment in a line: NCI-60 one-dose screen, 48 h (100 = growth as untreated, 0 = no growth, -100 = all killed). Particulars: 10 µM unless noted.
In the case of `COc1cccc2c1c1nc3cc(C)c(C)cc3nc1n2CCN(C)C`, the growth was 6.22% (active).

In the case of `COc1cc(NC(C)CCCNC(=O)CCC(=O)NCCCNCCCCCCCCCCNCCCNC(=O)CCC(=O)NCCCC(C)Nc2cc(OC)cc3cccnc23)c2ncccc2c1` (centres undefined), the growth is 51.2% [8 µM].

For `COc1cc(/C=C\C(=O)O)ccc1OCc1ccccc1`, the growth is 126%.

For the compound `CCc1c(Cl)nc(N)nc1Nc1ccc(C)c(C)c1`, the growth was 96.5%.

On to `COc1cc2nc(-c3ccc(C(F)(F)F)cc3)cc(OCCCN3CCOCC3)c2cc1OC`, for which the growth is 11.5%.

In the case of `CCN(CC)c1ccc(/C=N/NC(=O)CSc2nc3ccccc3c(=O)n2Cc2ccc(S(N)(=O)=O)cc2)c(O)c1`, the growth was 6.12% (active).

Turning to `O=C(c1nnc(Nc2ccccc2Br)o1)c1c[nH]c2ccccc12`, the growth was 112%.

Take `NNC(=O)c1ccc(-n2nc(-c3ccccc3)c3ccccc32)cc1`: the growth was 84.1%.

Turning to `Cc1cnc(C(=O)Nc2nc3ccc(S(=O)(=O)Nc4ccc(C5(C(F)(F)F)CC5)cc4)cc3[nH]2)cn1`, the growth is 10%.

Consider `CCCCCCCCOc1ccc(/C=N/Nc2cc(C)nc3ccc(Br)cc23)cc1`, for which the growth is 10.7%.

On to `Cc1ccc(NC(=O)c2cc(-c3nc4ccccc4s3)c(=O)n(NS(=O)(=O)c3ccc(Cl)cc3)c2N)cc1`, for which the growth is 100%.

As to `N/C(=N\C(N)=N\c1nc2ccccc2s1)c1cnccn1`, the growth is 17.1%.

With `CCN(CC)CCCC(C)Nc1cc(O)cc2cccnc12` (centres undefined), the growth was 87.4%.

On to `COc1ccccc1NS(=O)(=O)c1cccc(C(=O)Nc2ccc(Br)cc2)c1`, for which the growth was 25.6%.

For `COc1c(Cl)c2c(c(OC)c1OC)-c1ccc(SC)c(=O)cc1[C@@H](NC(=O)OCC(F)(F)F)CC2`, the growth is 7.39% (active).

Regarding `O=C(Cn1c[n+](CC(=O)c2ccc(-c3ccccc3)cc2)c2ccccc21)Nc1cccc2cccnc12`, the growth was 12.6%.

As for `CC(=O)CCC(=O)OCc1cc(=O)c(O)co1`, the growth was 102%.

Take `COc1ccccc1NC(=O)C1CC(c2ccc(F)cc2)=NO1` (centres undefined): the growth is 95%.

For `COc1cccc(-c2nc3occn3c2-c2ccnc(NCCNS(=O)(=O)c3cccc4ccccc34)n2)c1`, the growth was 95.1%.

Regarding `N#C/C(=C\c1ccc([N+](=O)[O-])s1)c1nc2cc(Cl)ccc2s1`, the growth was 1.75% (active).

Take `CNC(=O)c1cccc(Cn2nc(C)c(NC(=O)c3ccc(COc4ccc(C(F)(F)F)cc4C)cc3)c2C)n1`: the growth was 30.4%.

With `N#Cc1c(NCc2ccccc2I)sc2c1CCCCC2`, the growth is 95.3%.

As for `CCCCCN1C=C/C(=C\C(=O)n2ccc3ccccc32)c2ccccc21`, the growth was 75%.

Take `COc1ccc(C(=O)c2cc(C)c(OC)c(C)c2)c(OC)c1OC(=O)C(Cl)Cl`: the growth was 8.43% (active).

Regarding `NC(=NCc1ccccc1)C(N=Nc1ccccc1)C(=O)NCc1ccccc1` (centres undefined), the growth was 25.2%.

With `N#CC1C(C#N)C2c3ccccc3C=CN2C1C(=O)c1ccc(Br)cc1` (centres undefined), the growth was 99.8%.

For the compound `O=S(=O)(NCCNc1nccc(-c2c(-c3cccc(O)c3)nc3occn23)n1)c1cccc(F)c1`, the growth was 70.8%.

Regarding `COc1cc2oc(-c3cccc(C(=O)Nc4ccc5c(c4)OCO5)c3)cc(=O)c2c(O)c1OC`, the growth was 94.5%.

In the case of `COc1cc(/C=C/c2cc(O)c(C(C)=O)c(O)c2)cc2c1O[C@]1(C)CC[C@@H](O)C(C)(C)[C@H]1C2`, the growth was 31.6%.

Take `Cc1cnc(C(=O)Nc2nc3ccc(S(=O)(=O)Nc4ccc(C(C)(C)C)cc4)cc3[nH]2)cn1`: the growth is 11.4%.

On to `O=S(=O)(Nc1ccc(-n2cnc3cc(-c4ccc(O)cc4)ccc32)cc1)c1ccccc1`, for which the growth was 65.4%.

As for `Nc1n[nH]c2cccc(C#Cc3cccc(C(=O)Nc4cc(CN5CCOCC5)cc(C(F)(F)F)c4)c3)c12`, the growth is 4.98% (active).

Take `COc1ccc(C(=O)c2cc(C)c(OC)c(C)c2)c(OC)c1N(C(=O)CCl)C(=O)CCl`: the growth is 9.77% (active).

Take `O=S(=O)(NCCNc1nccc(-c2c(-c3cccc(O)c3)nc3occn23)n1)c1ccccc1`: the growth is 68.4%.

Take `CC(C)(C)c1ccc(NS(=O)(=O)c2ccc3nc(NC(=O)c4cnccn4)[nH]c3c2)cc1`: the growth is 15.7%.

Turning to `C#CCNC(=O)c1cccc2c1cc(C)n2-c1nc2c(c(NCc3ccccc3)n1)CCCC2`, the growth is 6.56% (active).

With `NC1=NN=C(N)C1=Cc1cc2ccccc2n2nnnc12`, the growth was 92.9%.

In the next test the test system is MALME-3M melanoma. Described as above. To be noted: 10 µM unless noted.
With `COc1cccc2c1c1nc3cc(C)c(C)cc3nc1n2CCN(C)C`, the growth is -12.1% (active).

As to `COc1cc(NC(C)CCCNC(=O)CCC(=O)NCCCNCCCCCCCCCCNCCCNC(=O)CCC(=O)NCCCC(C)Nc2cc(OC)cc3cccnc23)c2ncccc2c1` (centres undefined), the growth is 38.9% [8 µM].

As to `COc1cc(/C=C\C(=O)O)ccc1OCc1ccccc1`, the growth is 102%.

Regarding `CCc1c(Cl)nc(N)nc1Nc1ccc(C)c(C)c1`, the growth was 100%.

In the case of `COc1cc2nc(-c3ccc(C(F)(F)F)cc3)cc(OCCCN3CCOCC3)c2cc1OC`, the growth is 45.2%.

Turning to `CCN(CC)c1ccc(/C=N/NC(=O)CSc2nc3ccccc3c(=O)n2Cc2ccc(S(N)(=O)=O)cc2)c(O)c1`, the growth was 31.3%.

With `O=C(c1nnc(Nc2ccccc2Br)o1)c1c[nH]c2ccccc12`, the growth is 105%.

Turning to `NNC(=O)c1ccc(-n2nc(-c3ccccc3)c3ccccc32)cc1`, the growth was 90.2%.

On to `Cc1cnc(C(=O)Nc2nc3ccc(S(=O)(=O)Nc4ccc(C5(C(F)(F)F)CC5)cc4)cc3[nH]2)cn1`, for which the growth was 32.2%.

Consider `CCCCCCCCOc1ccc(/C=N/Nc2cc(C)nc3ccc(Br)cc23)cc1`, for which the growth was 40.8%.

Regarding `Cc1ccc(NC(=O)c2cc(-c3nc4ccccc4s3)c(=O)n(NS(=O)(=O)c3ccc(Cl)cc3)c2N)cc1`, the growth is 112%.

With `N/C(=N\C(N)=N\c1nc2ccccc2s1)c1cnccn1`, the growth was 16.8%.

In the case of `CCN(CC)CCCC(C)Nc1cc(O)cc2cccnc12` (centres undefined), the growth is 128%.

On to `COc1ccccc1NS(=O)(=O)c1cccc(C(=O)Nc2ccc(Br)cc2)c1`, for which the growth was 32%.

On to `COc1c(Cl)c2c(c(OC)c1OC)-c1ccc(SC)c(=O)cc1[C@@H](NC(=O)OCC(F)(F)F)CC2`, for which the growth is 34.9%.

Turning to `O=C(Cn1c[n+](CC(=O)c2ccc(-c3ccccc3)cc2)c2ccccc21)Nc1cccc2cccnc12`, the growth was 8.16% (active).

In the case of `CC(=O)CCC(=O)OCc1cc(=O)c(O)co1`, the growth is 95.5%.

Take `COc1ccccc1NC(=O)C1CC(c2ccc(F)cc2)=NO1` (centres undefined): the growth is 100%.

For `COc1cccc(-c2nc3occn3c2-c2ccnc(NCCNS(=O)(=O)c3cccc4ccccc34)n2)c1`, the growth was 111%.

As for `N#C/C(=C\c1ccc([N+](=O)[O-])s1)c1nc2cc(Cl)ccc2s1`, the growth is -57.1% (active).

With `CNC(=O)c1cccc(Cn2nc(C)c(NC(=O)c3ccc(COc4ccc(C(F)(F)F)cc4C)cc3)c2C)n1`, the growth is 83.8%.

For the compound `N#Cc1c(NCc2ccccc2I)sc2c1CCCCC2`, the growth is 87.5%.

As for `CCCCCN1C=C/C(=C\C(=O)n2ccc3ccccc32)c2ccccc21`, the growth is 81.7%.

Consider `COc1ccc(C(=O)c2cc(C)c(OC)c(C)c2)c(OC)c1OC(=O)C(Cl)Cl`, for which the growth was 58.9%.

Turning to `NC(=NCc1ccccc1)C(N=Nc1ccccc1)C(=O)NCc1ccccc1` (centres undefined), the growth is 133%.

Turning to `N#CC1C(C#N)C2c3ccccc3C=CN2C1C(=O)c1ccc(Br)cc1` (centres undefined), the growth was 100%.

As to `O=S(=O)(NCCNc1nccc(-c2c(-c3cccc(O)c3)nc3occn23)n1)c1cccc(F)c1`, the growth is 4.35% (active).

On to `COc1cc2oc(-c3cccc(C(=O)Nc4ccc5c(c4)OCO5)c3)cc(=O)c2c(O)c1OC`, for which the growth was 88.1%.

As for `COc1cc(/C=C/c2cc(O)c(C(C)=O)c(O)c2)cc2c1O[C@]1(C)CC[C@@H](O)C(C)(C)[C@H]1C2`, the growth was 65.8%.

For the compound `Cc1cnc(C(=O)Nc2nc3ccc(S(=O)(=O)Nc4ccc(C(C)(C)C)cc4)cc3[nH]2)cn1`, the growth was 43.8%.

Consider `O=S(=O)(Nc1ccc(-n2cnc3cc(-c4ccc(O)cc4)ccc32)cc1)c1ccccc1`, for which the growth is 100%.

Regarding `Nc1n[nH]c2cccc(C#Cc3cccc(C(=O)Nc4cc(CN5CCOCC5)cc(C(F)(F)F)c4)c3)c12`, the growth is 0.564% (active).

For the compound `COc1ccc(C(=O)c2cc(C)c(OC)c(C)c2)c(OC)c1N(C(=O)CCl)C(=O)CCl`, the growth was 49.8%.

As for `O=S(=O)(NCCNc1nccc(-c2c(-c3cccc(O)c3)nc3occn23)n1)c1ccccc1`, the growth was 2.3% (active).

Take `CC(C)(C)c1ccc(NS(=O)(=O)c2ccc3nc(NC(=O)c4cnccn4)[nH]c3c2)cc1`: the growth is 31.9%.

Take `C#CCNC(=O)c1cccc2c1cc(C)n2-c1nc2c(c(NCc3ccccc3)n1)CCCC2`: the growth was -59% (active).

`NC1=NN=C(N)C1=Cc1cc2ccccc2n2nnnc12`: the growth was 108%.
